# Experiments:
# Test in all cases: DAPPL (digital affinity profiling via proximity ligation, sequencing); 10 mM Tris-HCl pH 7.5, 50 mM NaCl, 1 mM DTT, 4% glycerol, room temperature, 30 min; GST-TFs on glutathione beads, 16-mer random dsDNA library, 0.1% formaldehyde crosslink after washing; high values mean tight binding
# Conditions in all cases: protein: recombinant; tags: N-terminal GST; dsDNA, one strand shown
# [1] = biological target: T1, FLI1 (Homo sapiens, UniProt Q01543 1-452)
# T1 sequence: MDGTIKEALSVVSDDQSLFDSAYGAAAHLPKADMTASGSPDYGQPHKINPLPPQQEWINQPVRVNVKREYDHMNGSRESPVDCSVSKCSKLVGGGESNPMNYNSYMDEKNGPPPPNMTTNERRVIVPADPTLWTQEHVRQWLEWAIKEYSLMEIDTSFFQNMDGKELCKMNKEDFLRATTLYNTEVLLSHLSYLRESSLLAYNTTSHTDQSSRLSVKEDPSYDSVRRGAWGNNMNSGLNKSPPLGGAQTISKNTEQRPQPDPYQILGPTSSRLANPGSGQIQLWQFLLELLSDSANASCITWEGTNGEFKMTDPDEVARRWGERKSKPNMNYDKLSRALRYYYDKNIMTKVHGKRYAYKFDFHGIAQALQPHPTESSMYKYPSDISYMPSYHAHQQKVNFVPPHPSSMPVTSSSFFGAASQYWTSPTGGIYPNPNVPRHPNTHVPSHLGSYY
# Method in brief: (§1)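 The binding signal reported is, for every hexamer, its read frequency for a factor over its read frequency for the tag-only sample. Reads came from pools of yeast-expressed, GST-fused human transcription factors on glutathione beads, barcoded with DNA and mixed with that sample, which were incubated with 200 nmole of a random double-stranded 16-mer DNA library in Tris/NaCl/DTT/glycerol buffer at room temperature for 30 min. After washing, the pools were crosslinked with 0.1% formaldehyde, proximity-ligated with BsaI/T4 ligase for 1 h at 37 °C, PCR-amplified and sequenced on an Illumina NextSeq500.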
# [2] = biological target: T2, ELK1 (Homo sapiens, UniProt P19419 1-428)
# T2 sequence: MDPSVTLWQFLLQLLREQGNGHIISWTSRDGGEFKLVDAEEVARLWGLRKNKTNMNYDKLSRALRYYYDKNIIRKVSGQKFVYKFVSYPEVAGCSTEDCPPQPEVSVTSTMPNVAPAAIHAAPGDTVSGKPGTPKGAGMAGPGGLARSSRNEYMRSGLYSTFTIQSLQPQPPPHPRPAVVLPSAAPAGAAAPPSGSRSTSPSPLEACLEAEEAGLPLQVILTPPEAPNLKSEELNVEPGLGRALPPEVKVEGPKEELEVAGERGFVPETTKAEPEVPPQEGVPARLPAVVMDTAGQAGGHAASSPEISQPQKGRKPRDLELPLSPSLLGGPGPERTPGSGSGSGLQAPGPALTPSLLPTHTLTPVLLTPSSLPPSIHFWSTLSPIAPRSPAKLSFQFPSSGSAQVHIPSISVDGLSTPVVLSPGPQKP
# Method in brief: as §1
# [3] = biological target: T3, GABPA (Homo sapiens, UniProt Q06546 1-454)
# T3 sequence: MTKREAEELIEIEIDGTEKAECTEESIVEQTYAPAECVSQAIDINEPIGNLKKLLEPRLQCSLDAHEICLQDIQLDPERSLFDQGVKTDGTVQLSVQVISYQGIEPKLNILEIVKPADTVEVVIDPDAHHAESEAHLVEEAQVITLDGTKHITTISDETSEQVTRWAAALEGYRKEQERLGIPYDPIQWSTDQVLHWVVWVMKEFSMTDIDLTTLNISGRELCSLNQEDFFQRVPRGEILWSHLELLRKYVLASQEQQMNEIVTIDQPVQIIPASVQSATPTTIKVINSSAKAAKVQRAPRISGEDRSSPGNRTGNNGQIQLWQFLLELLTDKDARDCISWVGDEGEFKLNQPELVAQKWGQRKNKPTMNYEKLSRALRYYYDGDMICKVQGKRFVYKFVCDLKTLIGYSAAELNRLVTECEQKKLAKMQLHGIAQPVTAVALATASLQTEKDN
# Method in brief: as §1
# [4] = biological target: T4, ERG (Homo sapiens, UniProt P11308 1-479)
# T4 sequence: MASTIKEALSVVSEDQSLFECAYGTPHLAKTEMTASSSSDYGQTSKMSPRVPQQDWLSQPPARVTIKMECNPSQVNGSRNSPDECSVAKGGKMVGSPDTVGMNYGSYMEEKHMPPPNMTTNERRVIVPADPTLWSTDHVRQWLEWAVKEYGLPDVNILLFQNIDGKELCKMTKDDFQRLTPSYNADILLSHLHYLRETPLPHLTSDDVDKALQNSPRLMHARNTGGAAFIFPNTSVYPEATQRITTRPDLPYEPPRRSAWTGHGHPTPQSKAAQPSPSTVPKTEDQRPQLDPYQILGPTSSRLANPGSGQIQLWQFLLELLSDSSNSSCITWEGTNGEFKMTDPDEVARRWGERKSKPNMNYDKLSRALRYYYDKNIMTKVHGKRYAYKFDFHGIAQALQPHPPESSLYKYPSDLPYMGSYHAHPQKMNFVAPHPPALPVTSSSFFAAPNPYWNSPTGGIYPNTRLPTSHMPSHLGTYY
# Method in brief: as §1
# [5] = biological target: ELF1 (Homo sapiens, UniProt P32519 1-619)
# Method in brief: as §1
# [6] = biological target: T5, EHF (Homo sapiens, UniProt Q9NZC4 1-300)
# T5 sequence: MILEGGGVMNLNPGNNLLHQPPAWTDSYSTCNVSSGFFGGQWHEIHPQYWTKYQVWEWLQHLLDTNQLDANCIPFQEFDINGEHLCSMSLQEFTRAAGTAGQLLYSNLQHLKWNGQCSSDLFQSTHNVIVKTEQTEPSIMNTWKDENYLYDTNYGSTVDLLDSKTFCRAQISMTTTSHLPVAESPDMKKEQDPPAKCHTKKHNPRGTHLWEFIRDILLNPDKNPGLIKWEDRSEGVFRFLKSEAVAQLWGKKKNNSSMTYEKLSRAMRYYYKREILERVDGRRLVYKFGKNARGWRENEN
# Method in brief: as §1
# [7] = biological target: SPI1 (Homo sapiens, UniProt P17947 1-270)
# Method in brief: as §1
# [8] = biological target: SPIB (Homo sapiens, UniProt Q01892 1-262)
# Method in brief: as §1
# [9] = biological target: T6, ELK3 (Homo sapiens, UniProt P41970 1-407)
# T6 sequence: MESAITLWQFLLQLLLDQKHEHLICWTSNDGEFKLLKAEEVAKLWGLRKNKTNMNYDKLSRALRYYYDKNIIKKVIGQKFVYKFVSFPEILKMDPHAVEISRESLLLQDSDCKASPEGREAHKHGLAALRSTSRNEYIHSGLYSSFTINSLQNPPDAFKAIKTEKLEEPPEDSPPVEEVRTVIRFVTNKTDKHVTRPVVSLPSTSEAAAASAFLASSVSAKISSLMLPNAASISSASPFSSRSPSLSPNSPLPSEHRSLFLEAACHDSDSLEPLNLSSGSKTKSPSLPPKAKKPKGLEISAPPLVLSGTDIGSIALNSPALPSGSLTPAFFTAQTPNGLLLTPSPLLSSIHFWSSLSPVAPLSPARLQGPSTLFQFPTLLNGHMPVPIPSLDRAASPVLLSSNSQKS
# Method in brief: as §1
# SPIB, sequence (Q01892 whole entry): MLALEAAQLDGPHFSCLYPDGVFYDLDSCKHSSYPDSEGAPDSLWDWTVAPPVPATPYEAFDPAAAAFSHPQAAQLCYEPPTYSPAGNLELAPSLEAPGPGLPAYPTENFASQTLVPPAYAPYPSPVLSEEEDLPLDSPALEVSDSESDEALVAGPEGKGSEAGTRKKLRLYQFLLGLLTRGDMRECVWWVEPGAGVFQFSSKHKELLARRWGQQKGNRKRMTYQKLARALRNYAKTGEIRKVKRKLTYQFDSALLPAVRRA
# ELF1, sequence (P32519 whole entry): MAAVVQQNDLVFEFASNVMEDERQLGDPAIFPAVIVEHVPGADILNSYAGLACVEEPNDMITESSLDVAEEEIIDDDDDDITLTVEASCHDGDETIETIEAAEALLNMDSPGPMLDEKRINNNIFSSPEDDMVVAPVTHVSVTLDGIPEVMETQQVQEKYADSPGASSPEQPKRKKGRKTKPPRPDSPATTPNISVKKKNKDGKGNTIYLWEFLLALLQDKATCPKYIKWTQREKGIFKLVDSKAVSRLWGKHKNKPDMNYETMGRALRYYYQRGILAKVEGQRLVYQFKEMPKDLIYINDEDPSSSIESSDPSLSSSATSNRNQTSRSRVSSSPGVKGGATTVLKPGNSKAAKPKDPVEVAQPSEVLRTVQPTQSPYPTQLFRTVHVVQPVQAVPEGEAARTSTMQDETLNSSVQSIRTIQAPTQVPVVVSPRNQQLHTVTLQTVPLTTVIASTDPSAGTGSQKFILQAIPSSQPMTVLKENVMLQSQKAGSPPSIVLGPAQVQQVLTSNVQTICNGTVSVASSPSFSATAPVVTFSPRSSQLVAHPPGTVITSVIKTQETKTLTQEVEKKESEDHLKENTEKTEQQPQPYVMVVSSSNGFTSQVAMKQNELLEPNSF
sequence,measurement,setting,value
TGTACG,binding signal,[1],"1.18 fold enrichment (6-mer frequency, TF over GST control)"
same,binding signal,[2],"1.23 fold enrichment (6-mer frequency, TF over GST control)"
same,binding signal,[3],"1.08 fold enrichment (6-mer frequency, TF over GST control)"
same,binding signal,[4],"1.15 fold enrichment (6-mer frequency, TF over GST control)"
same,binding signal,[5],"1.11 fold enrichment (6-mer frequency, TF over GST control)"
same,binding signal,[6],"1.12 fold enrichment (6-mer frequency, TF over GST control)"
same,binding signal,[7],"1.19 fold enrichment (6-mer frequency, TF over GST control)"
same,binding signal,[8],"1.1 fold enrichment (6-mer frequency, TF over GST control)"
same,binding signal,[9],"1.23 fold enrichment (6-mer frequency, TF over GST control)"
